Experimental data as given in ChEMBL document CHEMBL3433997, “St. Jude Leishmania screening dataset” (2016).

What follows are compounds tested against Solute carrier family 2, facilitated glucose transporter member 1 (Homo sapiens) (UniProt P11166) (assay: ST_JUDE_LEISH: Cytotoxicity at 2uM final concentration against transgenic Leishmania Mexicana promastigotes LmGLUT1 that are glucose transport deficient and complemented with the human glucose transporter GLUT1. Activity is measured by DNA content using SYBR green in vitro).
Type: functional

Sequence of Solute carrier family 2, facilitated glucose transporter member 1 (Homo sapiens) (P11166 whole entry): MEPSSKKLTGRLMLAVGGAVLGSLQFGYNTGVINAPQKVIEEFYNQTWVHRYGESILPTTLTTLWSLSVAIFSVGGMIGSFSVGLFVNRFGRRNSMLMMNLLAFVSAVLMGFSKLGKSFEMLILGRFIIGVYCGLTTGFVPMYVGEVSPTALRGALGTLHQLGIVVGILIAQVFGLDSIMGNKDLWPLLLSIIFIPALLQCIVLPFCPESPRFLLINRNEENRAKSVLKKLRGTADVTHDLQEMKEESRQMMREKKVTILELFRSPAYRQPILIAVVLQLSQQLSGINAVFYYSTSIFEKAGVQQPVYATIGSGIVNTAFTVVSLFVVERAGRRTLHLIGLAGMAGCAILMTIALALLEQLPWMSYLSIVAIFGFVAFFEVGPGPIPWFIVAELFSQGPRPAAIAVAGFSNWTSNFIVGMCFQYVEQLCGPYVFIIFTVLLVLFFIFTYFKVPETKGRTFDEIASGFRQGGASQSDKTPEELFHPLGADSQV

Structure (SMILES)	inhibition
Cc1ccc(CNC(=O)[C@H](Cc2ccccc2)Nc2cc(C)nc(Nc3ccccc3)n2)cc1	7.2%
COc1cc(Nc2nccc(N3CCC(NC(=O)Nc4cccc(C(C)=O)c4)C3)n2)cc(OC)c1OC (stereo unspecified)	2.52%
COc1ccccc1C1CCN(C2CCC(NC(=O)/C=C/c3ccc(OC(F)(F)F)cc3)CC2)CC1 (stereo unspecified)	0.94%
Clc1cccc(C=NNc2nc(=Nc3ccccc3)[nH]c(=Nc3ccccc3)[nH]2)c1	8.44%
Nc1cccc(CNCc2cccc(-c3csc(-c4nc5ccccc5[nH]4)c3)c2)c1	2.32%
O=C(/C=C/c1ccc(Cl)c(Cl)c1)NCCCCCN1CCC(C(=O)Nc2ccc(Cl)c(Cl)c2)CC1	3%
COc1cc2ccccc2cc1CCNCCCCNCCc1cc2ccccc2cc1OC	101%
CS(=O)(=O)CCNCc1nc(-c2ccc3c(Nc4ccc(Oc5ccccn5)cc4)ccnc3c2)cs1	5.17%
CCCCCCCN1CC[C@@H](CCCc2ccnc3ccc(OC)cc23)[C@@H](CCN)C1	3.03%
O=C(CSc1ccccn1)Nc1c(F)cccc1F	3.81%
COc1cc(NC(=O)c2cccc([N+](=O)[O-])c2)cc(S(=O)(=O)c2ccc(Cl)cc2)c1	-0.46%
CC(C)(Cc1ccc(Cl)cc1)NCCCCCCNCCc1ccc(O)c(O)c1	-0.5%
COc1ccccc1C1CC(c2ccc(C)cc2)=NN1C(=O)c1ccccc1 (stereo unspecified)	8.25%
CC1(C)NC(N)=NC(=N)N1OCCSc1ccc(Cl)c(Cl)c1	5.92%
O=[N+]([O-])c1cccc(Nc2nccc(-c3cnn4ncccc34)n2)c1	83%
CN1CCN(CCCN(Cc2ccc(-c3cccc(CNCc4ccc5c(c4)OCO5)c3)cc2)C(=O)Nc2ccccc2)CC1	4.2%
